According to ChEMBL document CHEMBL1961873, “Compounds: GSK PKIS; Assays: Nanosyn kinase panel” (2012):

Tests used:
[1] = target: Tyrosine-protein kinase receptor UFO (Homo sapiens) (UniProt P30530); conditions: at 1 µM
[2] = target: Tyrosine-protein kinase Blk (Homo sapiens) (UniProt P51451); conditions: at 0.1 µM
[3] = target: Tyrosine-protein kinase Blk (Homo sapiens) (UniProt P51451); conditions: at 1 µM
[4] = target: T1, Cytoplasmic tyrosine-protein kinase BMX (Homo sapiens) (UniProt P51813); conditions: at 0.1 µM
T1 sequence (whole entry): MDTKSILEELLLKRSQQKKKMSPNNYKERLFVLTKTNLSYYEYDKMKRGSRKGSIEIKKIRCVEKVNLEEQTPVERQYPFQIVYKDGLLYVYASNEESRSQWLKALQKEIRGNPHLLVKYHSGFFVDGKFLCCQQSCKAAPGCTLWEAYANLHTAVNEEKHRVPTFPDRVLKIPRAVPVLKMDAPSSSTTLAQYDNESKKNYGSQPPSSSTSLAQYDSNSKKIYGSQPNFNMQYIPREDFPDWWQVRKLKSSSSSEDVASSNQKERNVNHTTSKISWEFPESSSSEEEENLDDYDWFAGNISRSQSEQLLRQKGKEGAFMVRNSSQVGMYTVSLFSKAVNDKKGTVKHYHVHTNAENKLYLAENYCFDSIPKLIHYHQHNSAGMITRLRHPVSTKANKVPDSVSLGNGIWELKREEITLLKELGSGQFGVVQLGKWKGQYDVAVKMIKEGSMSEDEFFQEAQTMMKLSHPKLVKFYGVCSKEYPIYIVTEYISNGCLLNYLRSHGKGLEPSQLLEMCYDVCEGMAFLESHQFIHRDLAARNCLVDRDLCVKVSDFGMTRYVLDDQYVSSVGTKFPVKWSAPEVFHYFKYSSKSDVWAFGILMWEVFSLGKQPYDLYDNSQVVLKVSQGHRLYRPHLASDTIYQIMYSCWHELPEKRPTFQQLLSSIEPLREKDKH

[5] = target: T1, Cytoplasmic tyrosine-protein kinase BMX (Homo sapiens); conditions: at 1 µM
[6] = target: Protein-tyrosine kinase 6 (Homo sapiens) (UniProt Q13882); conditions: at 0.1 µM
Protein-tyrosine kinase 6 (Homo sapiens), sequence (Q13882 whole entry, looked up): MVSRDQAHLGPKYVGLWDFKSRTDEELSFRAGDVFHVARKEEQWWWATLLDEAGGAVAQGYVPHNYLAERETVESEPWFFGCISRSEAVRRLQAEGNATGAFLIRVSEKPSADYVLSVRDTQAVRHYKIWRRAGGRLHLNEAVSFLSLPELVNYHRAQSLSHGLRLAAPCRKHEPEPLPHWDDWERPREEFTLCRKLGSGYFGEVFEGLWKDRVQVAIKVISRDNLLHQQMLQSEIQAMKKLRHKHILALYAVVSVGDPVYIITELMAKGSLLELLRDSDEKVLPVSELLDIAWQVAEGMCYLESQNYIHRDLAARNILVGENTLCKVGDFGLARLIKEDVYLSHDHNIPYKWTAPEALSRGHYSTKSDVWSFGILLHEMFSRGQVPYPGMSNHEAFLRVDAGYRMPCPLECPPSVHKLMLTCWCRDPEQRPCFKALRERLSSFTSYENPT

[7] = target: Protein-tyrosine kinase 6 (Homo sapiens) (UniProt Q13882); conditions: at 1 µM
[8] = target: Tyrosine-protein kinase BTK (Homo sapiens) (UniProt Q06187); conditions: at 0.1 µM
Tyrosine-protein kinase BTK (Homo sapiens), sequence (Q06187 whole entry): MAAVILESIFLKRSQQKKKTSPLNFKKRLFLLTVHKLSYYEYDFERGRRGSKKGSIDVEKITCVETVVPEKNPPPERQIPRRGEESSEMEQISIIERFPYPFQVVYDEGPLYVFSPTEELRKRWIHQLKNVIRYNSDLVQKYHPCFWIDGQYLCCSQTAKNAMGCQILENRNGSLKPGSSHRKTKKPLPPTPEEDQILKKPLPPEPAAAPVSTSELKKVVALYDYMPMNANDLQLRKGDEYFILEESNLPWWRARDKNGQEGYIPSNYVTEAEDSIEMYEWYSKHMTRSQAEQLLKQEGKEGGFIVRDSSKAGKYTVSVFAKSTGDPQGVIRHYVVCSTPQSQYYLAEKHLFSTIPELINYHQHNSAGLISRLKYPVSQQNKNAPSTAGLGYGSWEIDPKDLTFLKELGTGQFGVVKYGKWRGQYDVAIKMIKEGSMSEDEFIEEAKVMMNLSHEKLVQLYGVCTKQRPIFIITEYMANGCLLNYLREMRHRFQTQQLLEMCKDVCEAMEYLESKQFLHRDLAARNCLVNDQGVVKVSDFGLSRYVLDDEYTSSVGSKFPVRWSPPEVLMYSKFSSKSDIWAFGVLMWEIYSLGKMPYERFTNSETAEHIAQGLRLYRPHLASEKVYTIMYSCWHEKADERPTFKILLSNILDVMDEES

[9] = target: Tyrosine-protein kinase BTK (Homo sapiens) (UniProt Q06187); conditions: at 1 µM
[10] = target: Tyrosine-protein kinase CSK (Homo sapiens) (UniProt P41240); conditions: at 0.1 µM;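 also: value given is the averaged percent inhibition of CSK kinase activity, from the GSK PKIS kinase inhibitor set screening panel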
Tyrosine-protein kinase CSK (Homo sapiens), sequence (P41240 2-450 limits assumed): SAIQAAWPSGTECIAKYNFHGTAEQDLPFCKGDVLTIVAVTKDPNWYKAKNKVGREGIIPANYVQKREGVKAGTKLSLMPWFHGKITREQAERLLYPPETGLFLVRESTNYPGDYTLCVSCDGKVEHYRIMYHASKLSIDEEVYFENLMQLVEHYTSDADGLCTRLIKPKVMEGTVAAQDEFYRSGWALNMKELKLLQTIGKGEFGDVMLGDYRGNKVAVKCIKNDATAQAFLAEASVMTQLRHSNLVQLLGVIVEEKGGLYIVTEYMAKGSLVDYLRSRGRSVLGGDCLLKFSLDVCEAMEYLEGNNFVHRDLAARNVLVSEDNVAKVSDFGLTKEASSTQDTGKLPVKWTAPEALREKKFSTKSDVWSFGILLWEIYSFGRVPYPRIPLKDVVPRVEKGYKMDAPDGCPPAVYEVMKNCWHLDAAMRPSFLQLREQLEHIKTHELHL

Tyrosine-protein kinase receptor UFO (Homo sapiens), sequence (P30530 whole entry): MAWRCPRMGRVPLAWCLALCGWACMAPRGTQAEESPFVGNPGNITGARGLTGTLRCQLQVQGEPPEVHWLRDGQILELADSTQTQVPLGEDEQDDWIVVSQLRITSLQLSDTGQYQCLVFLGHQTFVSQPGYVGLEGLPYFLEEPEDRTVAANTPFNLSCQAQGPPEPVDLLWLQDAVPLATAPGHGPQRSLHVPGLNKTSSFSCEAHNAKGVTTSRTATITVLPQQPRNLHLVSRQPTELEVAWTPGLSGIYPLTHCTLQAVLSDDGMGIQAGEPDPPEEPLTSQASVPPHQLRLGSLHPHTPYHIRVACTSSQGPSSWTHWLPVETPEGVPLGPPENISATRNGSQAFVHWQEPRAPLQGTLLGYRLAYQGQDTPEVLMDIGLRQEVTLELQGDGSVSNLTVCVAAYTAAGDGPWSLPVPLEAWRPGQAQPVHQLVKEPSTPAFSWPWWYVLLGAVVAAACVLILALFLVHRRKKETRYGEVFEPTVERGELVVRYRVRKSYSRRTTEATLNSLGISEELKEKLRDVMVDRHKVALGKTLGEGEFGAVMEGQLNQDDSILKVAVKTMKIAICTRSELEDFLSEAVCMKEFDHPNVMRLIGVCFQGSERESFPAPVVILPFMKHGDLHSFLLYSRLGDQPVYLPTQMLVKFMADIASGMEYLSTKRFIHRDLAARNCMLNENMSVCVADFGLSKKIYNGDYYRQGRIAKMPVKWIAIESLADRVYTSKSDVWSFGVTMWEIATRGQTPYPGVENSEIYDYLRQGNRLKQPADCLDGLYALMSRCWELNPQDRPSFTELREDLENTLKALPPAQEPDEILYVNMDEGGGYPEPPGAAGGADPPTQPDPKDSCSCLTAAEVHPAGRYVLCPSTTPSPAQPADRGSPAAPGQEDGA
Tyrosine-protein kinase Blk (Homo sapiens), sequence (P51451 2-505 limits assumed): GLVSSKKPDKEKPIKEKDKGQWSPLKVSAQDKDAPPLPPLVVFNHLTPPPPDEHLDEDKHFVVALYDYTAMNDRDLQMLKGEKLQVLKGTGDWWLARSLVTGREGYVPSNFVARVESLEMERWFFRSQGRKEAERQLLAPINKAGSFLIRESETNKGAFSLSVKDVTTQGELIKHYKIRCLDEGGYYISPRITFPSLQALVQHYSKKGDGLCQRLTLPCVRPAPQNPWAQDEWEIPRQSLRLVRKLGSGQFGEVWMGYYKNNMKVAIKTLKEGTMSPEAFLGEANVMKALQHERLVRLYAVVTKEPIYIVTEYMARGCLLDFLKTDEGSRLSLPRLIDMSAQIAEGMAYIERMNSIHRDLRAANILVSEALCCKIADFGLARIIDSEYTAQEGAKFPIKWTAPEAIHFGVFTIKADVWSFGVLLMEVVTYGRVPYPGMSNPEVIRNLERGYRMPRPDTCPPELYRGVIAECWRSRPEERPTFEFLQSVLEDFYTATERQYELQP

Cc1cccc2c1NC(=O)/C2=N\Nc1ccc(S(N)(=O)=O)cc1
inhibition [1]: -0.34% | inhibition [2]: 1.72% | inhibition [3]: 5.96% | inhibition [4]: -0.08% | inhibition [5]: 2.79% | inhibition [6]: 0.03% | inhibition [7]: 1.67% | inhibition [8]: 1.48% | inhibition [9]: 1.48% | inhibition [10]: 3.78%

N#Cc1c(NC(=O)CN2CCOCC2)sc2c1CCCC2
inhibition [1]: -0.41% | inhibition [2]: 3.64% | inhibition [3]: 3.64% | inhibition [4]: -0.4% | inhibition [5]: 3.55% | inhibition [6]: 0.26% | inhibition [7]: 6.1% | inhibition [8]: 0.98% | inhibition [9]: 3.11% | inhibition [10]: 6.19%

COC(=O)Nc1nc2ccc(S(=O)(=O)c3ccc(NC(=O)Nc4cc(C(F)(F)F)ccc4F)cc3)cc2[nH]1
inhibition [1]: -1.71% | inhibition [2]: 1.71% | inhibition [3]: 3.18% | inhibition [4]: 6.6% | inhibition [5]: 5.12% | inhibition [6]: 2.94% | inhibition [7]: 2.51% | inhibition [8]: 1.86% | inhibition [9]: 0.94% | inhibition [10]: 2.8%

Fc1ccc(-c2nn3ncccc3c2-c2ccnc(Nc3ccc4c(c3)OCCO4)n2)cc1
inhibition [1]: -5.61% | inhibition [2]: 14.4% | inhibition [3]: 71.2% | inhibition [4]: 15% | inhibition [5]: 49.4% | inhibition [6]: 17.1% | inhibition [7]: 67.8% | inhibition [8]: -1.09% | inhibition [9]: 5.26% | inhibition [10]: 3.81%

Fc1ccc(-c2cc(-c3c[nH]nc3-c3ccccn3)ccn2)cc1
inhibition [1]: -8.99% | inhibition [2]: 2.97% | inhibition [3]: 2.43% | inhibition [4]: -2.56% | inhibition [5]: 3.99% | inhibition [6]: 5.01% | inhibition [7]: 7.81% | inhibition [8]: 0.31% | inhibition [9]: -1.93% | inhibition [10]: 5.1%

COc1ccc(CNC(=O)c2ccc(-c3cc(-c4nnc(C)o4)ccc3C)cc2)cc1
inhibition [1]: 2.74% | inhibition [2]: 2.54% | inhibition [3]: 0.87% | inhibition [4]: -0.31% | inhibition [5]: 0.63% | inhibition [6]: 0.56% | inhibition [7]: 4.1% | inhibition [8]: 0.04% | inhibition [9]: 2.36% | inhibition [10]: 3.65%

CCn1c(-c2nonc2N)nc2c(C#CC(C)(C)O)nc(OC[C@H](N)c3ccccc3)cc21
inhibition [1]: -3% | inhibition [2]: 3.73% | inhibition [3]: 2.85% | inhibition [4]: 3.88% | inhibition [5]: 5.18% | inhibition [6]: 2.66% | inhibition [7]: 2.72% | inhibition [8]: 0.09% | inhibition [9]: 0.56% | inhibition [10]: -1.53%

COc1cc(/C=N/Nc2ncnc3[nH]ncc23)ccc1O
inhibition [1]: -3.87% | inhibition [2]: 9.75% | inhibition [3]: 59.7% | inhibition [4]: 2.08% | inhibition [5]: 32.4% | inhibition [6]: 5.52% | inhibition [7]: 30.3% | inhibition [8]: 1.57% | inhibition [9]: 7.64% | inhibition [10]: 7.17%

CNC(=O)c1cccc(C#Cc2cncnc2Nc2ccc(OCc3cccc(F)c3)c(Cl)c2)c1
inhibition [1]: -0.81% | inhibition [2]: 1.53% | inhibition [3]: 1.17% | inhibition [4]: -1.48% | inhibition [5]: 1.31% | inhibition [6]: -0.91% | inhibition [7]: 2.87% | inhibition [8]: 2.52% | inhibition [9]: -0.29% | inhibition [10]: 1.96%

CC(=O)NCc1cccc(C#Cc2cncnc2Nc2ccc(OCc3cccc(F)c3)c(Cl)c2)c1
inhibition [1]: 0.14% | inhibition [2]: -0.03% | inhibition [3]: 0.29% | inhibition [4]: 2.32% | inhibition [5]: 0.07% | inhibition [6]: 0.12% | inhibition [7]: 3.96% | inhibition [8]: -1.42% | inhibition [9]: -0.78% | inhibition [10]: -0.86%

COc1ccc(-c2oc3ncnc(N)c3c2-c2ccc(NC(=O)Nc3cc(C(F)(F)F)ccc3F)cc2)cc1
inhibition [1]: 82.1% | inhibition [2]: 5.14% | inhibition [3]: 41.2% | inhibition [4]: 8.1% | inhibition [5]: 59.5% | inhibition [6]: 3.11% | inhibition [7]: 25.4% | inhibition [8]: 1.43% | inhibition [9]: 13.3% | inhibition [10]: 10.9%

O=S(=O)(CCNCc1ccc(-c2ccc3ncnc(Nc4ccc(OCc5cccc(F)c5)c(Cl)c4)c3c2)o1)c1ccccc1
inhibition [1]: -5.93% | inhibition [2]: 2.67% | inhibition [3]: 6.67% | inhibition [4]: 5.7% | inhibition [5]: 6.77% | inhibition [6]: 6.2% | inhibition [7]: 6.15% | inhibition [8]: -0.83% | inhibition [9]: 1.59% | inhibition [10]: 7.31%

N#Cc1c(NC(=O)c2ccc(F)cc2)sc2c1CCCC2
inhibition [1]: -1.26% | inhibition [2]: 0.68% | inhibition [3]: 1.75% | inhibition [4]: 1.31% | inhibition [5]: 0.33% | inhibition [6]: -0.11% | inhibition [7]: -2% | inhibition [8]: -1.3% | inhibition [9]: -0.45% | inhibition [10]: 1.81%

CC(C)COC(=O)c1ccc2c(c1)/C(=C/Nc1ccc(S(N)(=O)=O)cc1)C(=O)N2
inhibition [1]: 13.2% | inhibition [2]: 1.11% | inhibition [3]: 28.6% | inhibition [4]: 0.73% | inhibition [5]: -1.5% | inhibition [6]: -2.24% | inhibition [7]: -2.63% | inhibition [8]: -1.47% | inhibition [9]: -1.1% | inhibition [10]: -2.24%

COc1cccc(-c2c[nH]c3c(N/N=C/c4ccncc4)ncnc23)c1
inhibition [1]: 3.21% | inhibition [2]: 7.63% | inhibition [3]: 57.9% | inhibition [4]: 8.13% | inhibition [5]: 45.1% | inhibition [6]: 2.51% | inhibition [7]: 4.81% | inhibition [8]: 0.88% | inhibition [9]: 2.48% | inhibition [10]: 4.78%

CCOc1ccc2c(-c3ccnc(Nc4cccc(C(F)(F)F)c4)n3)cnn2n1
inhibition [1]: -0.78% | inhibition [2]: 2.21% | inhibition [3]: 3.22% | inhibition [4]: 3.34% | inhibition [5]: 1.94% | inhibition [6]: -0.32% | inhibition [7]: 0.97% | inhibition [8]: 0.07% | inhibition [9]: 1.18% | inhibition [10]: 1.57%

COc1cccc(-n2ncc3c(N/N=C/c4ccc(F)cc4)ncnc32)c1
inhibition [1]: -3.79% | inhibition [2]: 4.91% | inhibition [3]: 18.2% | inhibition [4]: -0.31% | inhibition [5]: 13% | inhibition [6]: 4.36% | inhibition [7]: 5.54% | inhibition [8]: 1.48% | inhibition [9]: 1.13% | inhibition [10]: 3.3%
